# High-throughput results from PubChem BioAssay.
# Compounds with a hit are over-represented: about 10% of the library has one in this group of screens.
# BAZ2B block: inhibitors of human BAZ2B bromodomain; AlphaScreen BAZ2B-H3K14Ac peptide displacement; Potency, µM (titrated, usually from 114 µM), for the others: at the top dose activity change, negative = inhibition, most hits filed as inhibitors; 4.4% of 360,000 active; further: on the % scale 0 is the no-effect control and ±100 the full control effect; nearly all actives have a fitted effect of over 60% in size
#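 Multi-concentration screen (max 110 uM) measuring displacement of acetylated histone H3 peptide from BAZ2B by AlphaScreen, using 50 nM protein, 50 nM peptide and 10 ug/mL streptavidin donor plus Ni-chelate acceptor beads.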
# G9a block: G9a (human) methyltransferase inhibition; Potency, µM (doses to about 102 µM), without a hit: at the top dose activity, negative = inhibition, usual class: inhibitors; AID 504332; G9a H3K9 monomethylation, AlphaScreen, 2 h; Q96KQ7; 8.8% of 350,000 active; further: on the % scale 0 is the no-effect control and ±100 the full control effect; nearly all actives have a fitted effect of over 75% in size
#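 Signal arises when biotinylated H3K9 peptide, once monomethylated, bridges streptavidin donor and antibody-captured acceptor beads. Enzyme at 20 nM was preincubated 15 min with test compounds; peptide 500 nM and SAM 20 uM then reacted for 2 h.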
# HP1b chromo inh: blocks HP1-beta chromodomain binding to methylated histone tails. P83916. AlphaScreen HP1-beta / biotin-H3K9me3 peptide binding. Potency, µM (doses to about 114 µM), inactives show at the top dose activity change, negative = inhibition, usual class: inhibitors. 0.56% of 390,000 active. AID 540317; further: nearly all actives have a fitted effect of over 70% in size
#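 AlphaScreen: HP1-beta (50 nM) preformed 30 min with biotin-H3(1-18)K9me3 peptide (50 nM) in PBS pH 7.4, 0.01% Tween-20. Compound added for 30 min at RT, then streptavidin donor/nickel chelate acceptor beads (10 ug/mL) for 30 min.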
# L3MBTL1 block: inhibitors of human L3MBTL1. Q9Y468. AlphaScreen L3MBTL1–H3K9me1 peptide binding. Potency, µM (top dose mostly 57.1 µM), for inactives: at the top dose activity, negative = inhibition, hits mostly inhibitors. 0.66% of 230,000 active. AID 485360; further: on the % scale 0 is the no-effect control and ±100 the full control effect; nearly all actives have a fitted effect of over 60% in size
#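 AlphaScreen proximity signal between nickel-chelate acceptor and streptavidin donor beads (final 10 ug/mL) reports binding of 50 nM L3MBTL1 to 75 nM biotin-H3 K9me1 peptide; complex incubated with compounds 30 min at room temperature; cefsulodin titration as control.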
# JMJD2A Tudor: blocks the human JMJD2A Tudor domain. O75164. AlphaScreen JMJD2A-Tudor / H3K4me3 peptide binding. Potency, µM (highest dose often 114 µM), inactives show at the top dose activity change, negative = inhibition, actives largely listed as inhibitors. 4.4% of 390,000 active. AID 504339; further: on the % scale 0 is the no-effect control and ±100 the full control effect; nearly all actives have a fitted effect of over 50% in size
# GLS inh: blocks human kidney-isoform glutaminase activity; O94925; GLS enzymatic activity, qHTS titration; Potency, µM (highest dose often 45.5 µM), for the others: at the highest dose activity change, negative = inhibition, hits mostly inhibitors; 0.21% of 410,000 active; AID 624170; further: on the % scale 0 is the no-effect control and ±100 the full control effect
#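 hKGA in 45 mM KH2PO4 (pH 8.2), 0.02% Tween-20 with compound, then 1mM L-Glutamine (stock as added) plus glutamate oxidase/HRP/Amplex red coupling mix. Fluorescence read initially and after 30 min at RT; signal change reflects glutamate formation.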
# * marks the source's active call; other numbers are inactive results; ? = inconclusive; nt = not tested or not shown; ! = not active in a repeat; [ ] = remark or other dose. The call rests on the fitted dose curve; in most records, active means well fitted curve in the direction sought with a large enough effect; inconclusive means small, poorly fitted or top-dose-only effect, or another doubt; inactive means no such curve, though single readings can be large; an effect the other way counts as inactive or inconclusive. Potency means the concentration at half of the fitted maximal effect.
SMILES,BAZ2B block,G9a block,HP1b chromo inh,L3MBTL1 block,JMJD2A Tudor,GLS inh
CCOC(=O)c1c(C)[nH]c(N=Nc2ccccc2C)c1C,31.6µM*,15.8µM*,-34.8%,nt,25.1µM*,16.3%
Clc1ccc(CNCCCSc2ncccn2)cc1Cl,-13.8%[57.1 µM],39.8µM*,13.5%,7.0%,-15.1%,-1.4%
O=[N+]([O-])c1cc(S(=O)(=O)C(F)(F)F)ccc1Sc1nc2ccccc2[nH]1,?,?,-23.1%,nt,?,-0.4%
COC(=O)/C=C1\C(=O)N(c2nc3ccc(OC)cc3s2)C(=S)N1c1ccc(F)cc1,4.8%,-7.2%[59 µM],nt,3.1%,nt,nt
N#CC1=C(N)OC2=C(C(=O)CC(c3ccccc3)C2)C1c1ccc2c(c1)OCO2 (stereo not given),?,?,2.5%,-4.6%,-23.4%,0.0%
O=C(Nc1cccnc1Cl)C1=NN(c2ccccc2)C(=O)CC1,-4.4%,nt,54.3%,nt,-4.5%,-2.4%
Cc1ccc2nc(N(CCCN(C)C)C(=O)c3sc4ccccc4c3Cl)sc2c1,?,50.1µM*,?,-10.6%,44.7µM*,-0.5%
Cc1oc(-c2ccc(C(F)(F)F)cc2)nc1CN(Cc1ccccn1)C[C@@H]1CCC(=O)N1,?,?,30.1%,-6.7%,-23.4%,0.2%
Cc1ccc(CCNC(=O)C2CCC(=O)N(Cc3ccccc3F)C2)o1 (stereo not given),-24.4%,79.4µM*,24.9%,nt,?,-14.5%
Cc1cccc(NC(=O)CN2C(=O)CCc3ccccc32)c1C,-10.2%,-9.0%[59 µM],22.3%,nt,2.6%,-16.0%
CCOc1cccc(OCCCCN2CCCCC2)c1,?,8.91µM*,?,-4.1%,?,-0.6%
CCOc1ccc(-n2nc(CO)c(C(=O)NCc3ccc(Cl)cc3)n2)cc1,-7.9%,11.4%[59 µM],27.8%,nt,-2.8%,6.1%
c1ccc(-c2cccc(-c3ccccn3)n2)nc1,17.8µM*,-11.1%,30.9%,?,20µM*,6.2%
Clc1ccccc1OCCN1CCCCC1,-2.8%,?,?,-8.9%,22.4µM*,-5.6%
COc1ccc(NC(=O)Cn2cnc3ccccc3c2=O)cc1OC,-9.8%,nt,27.6%,5.3%,-4.5%,0.6%
CCCN1Cc2cccc(C(=O)Nc3cc(C)cc(C)c3)c2C1=O,-19.2%,-25.6%[59 µM],-0.7%,nt,-21.9%,-8.0%
Fc1ccc(-n2cc(-c3ccccc3)c3c(N4CCOCC4)ncnc32)cc1,?,-45.6%,48.0%,-27.6%,-30.4%,1.6%
CCN(CC)CCN(C(=O)c1ccc2c(c1)CCCC2)c1nc2c(C)cccc2s1,?,35.5µM*,28.4%,nt,?,-1.6%
CC1=NS(=O)(=O)c2cc(Cl)ccc2N1,5.4%,2.82µM*!,24.7%,-0.4%,-5.8%,-4.1%
COc1ccc(C(=O)[C@H]2[C@H]3C(=O)N(c4ccc(C)cc4)C(=O)[C@H]3C3C=CC=NN32)cc1 (stereo not given in full),39.8µM*,nt,31.9%,nt,5.7%,-1.3%
N#Cc1ccc(C(=O)NCC(=O)OC(C(=O)Nc2cc(C(F)(F)F)ccc2Cl)c2ccccc2)cc1 (stereo not given),nt,nt,nt,nt,-23.3%,nt
CC(C)(C)c1ccccc1OCCCCCn1ccnc1,17.8µM*,?,?,-23.3%[11.4 µM],2.82µM*,?
COc1cccc(CNC(=O)c2cc3c(s2)-c2c(C)cccc2OC3)c1,26.9%,28.4%[59 µM],82.7%,nt,51.3%,1.1%
O=C(NCC(=O)N(CCc1ccccc1)C(C(=O)NC1CCCCC1)c1ccncc1)c1ccco1 (stereo not given),5.6%,39.8µM*,37.7%,4.0%,-8.6%,1.3%
CCN1CCN(Cc2oc(CO)cc(=O)c2O)CC1,50.1µM*,1.78µM*,12.7%,nt,12.6µM*,9.0%
CCc1ccc(Nc2n[n+](-c3ccccc3)c(-c3cc(OC)c(OC)cc3Br)s2)cc1,31.6µM*,?,-5.7%,-2.7%,79.4µM*,1.4%
